Shown are actives, neighbours in structure and some others; about 0.31% of the full set was active somewhere.
TRPML1 agonist: agonists of human TRPML1 channel. AID 624414. TRPML1-expressing cells, Ca2+ dye fluorescence, FDSS. activation, % (test concentration not listed). Q9GZU1. actives 0.12% (n = 410,000); in the data active means activation above about 50%; inconclusive means mostly about 30% to 49%
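Tetracycline-induced TRPML1-DL cells are seeded and incubated overnight before loading with a no-wash Ca2+ dye and quencher. Agonist activity is taken from the 110 s fluorescence read following compound pin-transfer on an FDSS, before EC80 54-4 challenge.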
TRPV1 PAM: potentiators of human vanilloid receptor 1 (TRPV1). Q8NER1. TRPV1-expressing cells, Fluo-8 calcium influx, capsaicin EC20 potentiation. potentiation, % at 8.33 µM. actives 0.02% (n = 320,000). AID 540277; in the data active means potentiation above about 80%; inconclusive means between about 30% and that limit
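TRPV1-expressing cells were cultured overnight at 35.5C and loaded with Fluo-8 calcium dye for 40 to 90 min at room temperature. After a 10 s baseline, compound was added and calcium influx was read kinetically for 3 min (ex 480/em 520 nm).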
TRPV1 agonist: agonists of human vanilloid receptor 1 (TRPV1); Q8NER1; actives 0.19% (n = 320,000); TRPV1-expressing cells, Fluo-8 calcium influx, agonist mode; activation, % at 8.33 µM; in the data active means activation above about 80%; inconclusive means between about 30% and that limit
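TRPV1-expressing cells were cultured overnight at 35.5C and loaded with Fluo-8 calcium dye for 40 to 90 min at room temperature. After a 10 s baseline, compound was added and calcium influx was read kinetically for 3 min (ex 480/em 520 nm).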
TRPML1 inh: human mucolipin-1 channel inhibition; Q9GZU1; activity change, negative = inhibition, % (concentration not given with the values); TRPML1-inducible cells, Ca2+ dye fluorescence, FDSS; hits give low values; inhibition of EC80 agonist-evoked calcium signal; AID 624415; actives 0.02% (n = 390,000); in the data active means activity change below about -50%; inconclusive means between about -30% and that limit;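 further: stimulus is agonist 54-4 at its EC80 concentration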
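Tet-induced TRPML1-DL cells loaded with Ca8 no-wash calcium dye were read kinetically on FDSS. Compound addition was followed by EC80 agonist 54-4 (4 uM final); inhibition was read over 110 s.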
Hits are given with their value; n = inactive; u = inconclusive; x = no result shown; ! = not confirmed by another sample.

SMILES	TRPML1 agonist	TRPV1 PAM	TRPV1 agonist	TRPML1 inh
Nc1nonc1-c1nc2ccccc2n1Cc1c(Cl)cccc1Cl	n	x	x	n
O=C(CSc1ccc(Br)cc1)N1CCOCC1	n	n	80	n
CN1CCN(S(=O)(=O)c2ccc(N(C)Cc3ccc(OC(F)F)cc3)c([N+](=O)[O-])c2)CC1	53	n	n	n
COC(=O)c1c(C(=O)OC)c(-c2ccccc2)n2c1CS(=O)C2 (centres undefined)	n	92	n	n
Cc1nc(Nc2cccc(O)c2)c2oc3ccccc3c2n1	n	n	n	n
CC1CC(C)CN(S(=O)(=O)c2ccc(C(C)(C)C)cc2)C1 (centres undefined)	56	n	n	n
COc1ccc(-c2cc(C(F)F)n3ncc(C(=O)Nc4cc(C)on4)c3n2)cc1	n	n	85	n
CCc1c(C)sc2c1CCN(Cc1cccc(F)c1)C2c1ccccc1 (centres undefined)	n	x	x	n
CO[C@H]1/C=C\O[C@@]2(C)Oc3c(C)c(O)c4c(O)c(c(C=NN5CCN(C6CCCC6)CC5)c(O)c4c3C2=O)NC(=O)C(C)=CC=C[C@H](C)[C@H](O)[C@@H](C)[C@@H](O)[C@@H](C)[C@H](OC(C)=O)[C@H]1C	n	x	x	x
Brc1cccc(-c2nnn3c2nc(N2CCCCC2)c2ccccc23)c1	n	x	x	n
Fc1ccccc1CNC(=S)NCc1ccc(Cl)cc1	n	n	84.1	n
Cc1cc(C)c(C(=O)N2CCCC(Nc3ccc(C)c(C)c3)C2)o1 (centres undefined)	n	n	97	n
Cc1cc(C)n2nc(C(=O)N3CCCC(Nc4ccc(C(C)C)cc4)C3)cc2n1 (centres undefined)	n	n	86.0	n
CCCCn1nnnc1C(c1ccccc1)N1CCN(Cc2c(F)cccc2Cl)CC1 (centres undefined)	57	x	x	x
CN(C)c1ccc(/C=C/c2cc3ccccc3cn2)cc1	n	x	x	x
Cc1nc(Nc2ccc3c(c2)OCCO3)c2oc3ccccc3c2n1	n	n	82	n
Cc1cc(C)c2c(=O)c3c(oc2c1)C(=O)N(CCO)C3c1cccc(O)c1 (centres undefined)	n	n	n	-55.7
CC(C)(C)n1ncc2c(=O)n(Cc3ccc(SC(F)(F)F)cc3)cnc21	n	x	x	n
Cc1ncnc2nc[nH]c12	n	x	x	x
O=C(Nc1cccnc1)c1ccc(-c2ccccc2)cc1	n	n	87	n
Cc1ccc2oc(-c3cccc(NC(=O)c4sc5c([N+](=O)[O-])cccc5c4Cl)c3)nc2c1	n	x	x	n
CCN1/C(=C/C=C/c2oc3ccc4ccccc4c3[n+]2CC)Oc2ccc3ccccc3c21	63	n	n	n
CN(C)c1ccc(/C=C/c2ccnc3ccc(Br)cc23)cc1	54	x	x	x
O=C(Nc1ccc(F)cc1)/C(Cl)=C/c1ccccc1	n	n	83	n
CN(C)S(=O)(=O)c1ccc(S(=O)(=O)N(Cc2ccco2)Cc2ccccc2Cl)cc1	64	n	n	n
SMILES	TRPML1 agonist	TRPV1 PAM	TRPV1 agonist	TRPML1 inh
CC(=O)/C=C/c1ccc2c(c1)S(=O)(=O)N(C1CCCC1)[C@H]2CC(C)=O	n	x	x	x
COC(=O)[C@@H](NC(=O)N1CCN(C(=O)C2COc3ccccc3O2)CC1)C(C)C (some centres undefined)	n	n	n	-60.1
CCCCn1c(=O)[nH]c2nc3cc(N)ccc3nc2c1=O	74	n	u	n
Cc1cccc(N2CCN(c3ncnc4c3c(-c3ccccc3)cn4-c3ccccc3)CC2C)c1 (centres undefined)	51	x	x	n
CCC(C)c1ccc(NC(=O)c2ccco2)cc1 (centres undefined)	x	n	82	x
Nc1ccc2nc3c(=O)n(CCc4ccccc4)c(=O)[nH]c3nc2c1	75	n	107	n
CN(C)c1ccc(/C=C2/C[N+](C)(C)C/C(=C/c3ccc(N(C)C)cc3)C2=O)cc1	n	x	x	n
COc1cc2c(c(OC)c1)C(c1ccncc1)CC(=O)N2 (centres undefined)	n	n	n	n
CCOCCc1nn2c(=O)cc(COC(=O)c3ccccc3NC(=O)c3ccc(C)cc3)nc2s1	n	x	x	n
Cc1ccc(NC(=O)c2ccc(S(=O)(=O)NCc3ccco3)cc2)cc1	n	n	82	n
CCOC(=O)CC1C(=O)NCCN1c1nc2ccc(C)cn2c(=O)c1/C=C1\SC(=S)N(C(C)CC)C1=O (centres undefined)	x	n	139	x
CSCCNC(=O)c1ccc2nc(C3CCCCC3)oc2c1	n	n	91.9	n
CCN1C(=NCc2cccc(Cl)c2)N[C@@H](c2cccc(C(F)(F)F)c2)C(C(=O)OC)=C1C	n	x	x	x
O=C(Nc1ccc(OC(F)F)cc1)c1nc(SCc2ccccc2F)ncc1Cl	n	x	x	x
Nc1ccc2nc3c(=O)n(C4CCCCC4)c(=O)[nH]c3nc2c1	80	n	u	n
Cc1ccc(N2CC(NC(=O)C3CCCC3)CC2=O)cc1 (centres undefined)	n	x	x	n
Cc1cc2nc3c(=O)n(CCc4ccccc4)c(=O)[nH]c3nc2cc1N	114	n	u	n
CCNc1nc(C)nc2c1oc1ccccc12	n	n	u	n
O=C1c2cccc3c(N4CCCCC4)ccc(c23)C(=O)N1c1ccc(O)cc1	u	n	u	n
CCCc1nnc(N2C(=O)c3oc4ccc(F)cc4c(=O)c3C2c2ccc(C(=O)OC)cc2)s1 (centres undefined)	n	x	x	n
Cc1nnc(NC(=O)c2sc3nc(-c4cccs4)cc(C(F)(F)F)c3c2N)s1	52	n	n	n
CCC(C)(C)C1CCC(NC(=O)c2ccc(S(=O)(=O)N3CCOCC3)cc2)CC1 (centres undefined)	n	n	80	n
CC(C)(C)n1nnnc1C(c1ccccc1)N1CCN(c2c(Cl)cncc2Cl)CC1 (centres undefined)	52	x	x	x
O=C(Cc1ccc(OCCCc2ccccc2)cc1)NO	n	x	x	x
CN1CCN(C(=O)/C=C/c2cn(-c3ccccc3)nc2-c2ccc3c(c2)OCCO3)CC1	n	n	u	n
SMILES	TRPML1 agonist	TRPV1 PAM	TRPV1 agonist	TRPML1 inh
Cc1ccc(NC2CCCN(C(=O)c3cccc4nccnc34)C2)cc1C (centres undefined)	n	n	n	n
CCN(CC)CCN(CC)c1ccc(/C=C/c2ccnc3ccccc23)cc1	n	x	x	x
CN1CCN(C(c2ccccc2)c2nnnn2C(C)(C)C)CC1 (centres undefined)	n	x	x	x
Cc1cccc(NC(=O)N2CCC(n3nnc4cc(C)ccc43)CC2)c1	n	n	u	n
Cc1ccc(NC(=O)c2cc3c(s2)CCCC3)cc1	n	n	83.7	n
O=C(CSc1nnc(-c2cccs2)o1)Oc1ccccc1Cl	n	x	x	n
C/C(=C\C=C(C#N)C#N)c1cc(C#N)c(N)o1	54	n	n	n
C[C@H]1CN([C@@H](C)CO)C(=O)CCCn2nncc2CO[C@H]1CN(C)S(=O)(=O)c1cccc(F)c1	n	x	x	-65
O=C(Nc1cccc(-n2cnnn2)c1)c1cc(Cl)nc(Cl)c1	n	n	u	n
COc1ccc(OC)c(C(Cc2ccnc3ccccc23)Cc2ccnc3ccccc23)c1	n	x	x	x
CC(C)c1ccc(NC2CCCN(C(=O)c3cccc4nccnc34)C2)cc1 (centres undefined)	n	n	84.6	n
CSc1nnc2c3c4c(sc3nc(-n3nc(C)cc3C)n12)COC(C)(C)C4	n	n	80.4	n
CCC(C)c1ccc(NC(=O)N2CCOCC2)cc1 (centres undefined)	n	n	93	n
O=C(Nc1ccc(Cc2ccc(NC(=O)N3CCOCC3)cc2)cc1)N1CCOCC1	n	n	n	n
CC(C)n1ncc2c(C(=O)Nc3ccc(S(C)(=O)=O)cc3)cc(C3CC3)nc21	n	n	u	n
CC(C)(C)n1ncc2c(=O)n(Cc3cccc(-c4cccs4)c3)cnc21	n	x	x	n
CC(C)(C)n1ncc2c(=O)n(Cc3ccccc3SC(F)(F)F)cnc21	n	x	x	n
Cc1ccc2c(c1)nnn2C1CCN(C(=O)NCc2ccccc2)CC1	n	n	89	n
Cc1ccc(C)c(NC(=O)CCn2nc(C)c3c(C)n(-c4ccccc4)nc3c2=O)c1	n	x	x	-54

From PubChem BioAssay
